Pyk2 oligo antag = antagonists of human Pyk2 oligomerization. z-score (the deposit names both 25 µM and 10 µM). Q293 cells, Pyk2 FERM NanoBiT luminescence; hits give low values. actives 0.83% (n = 99,000). AID 1347419. Q14289;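 active = Z-score of -3 or lower, scaled per plate to the spread of control and sample wells; inactive = z-score above -3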;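 also: negative z-score means lost luminescence so less FERM oligomerization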
M1 ag = M1 muscarinic receptor agonism; CHO-M1 cells, Fluo-4 calcium fluorescence, agonist mode; hits give high values; B-score at 10 µM; actives 3% (n = 64,000);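 active = fluorescence rise, raw or as B-score row- and column-corrected plate score, outside the 99.7% band of its plate's samples, either direction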
Cav3 T inh = inhibitors of human Cav3.2 T-type calcium channel; O95180; Cav3.2-expressing cells, Fluo-4 calcium fluorescence FDSS; hits give low values; B-score at 10 µM; actives 4% (n = 100,000);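 active = single-dose well whose peak fluorescence ratio is a statistical outlier from its plate by either plate-standardised score or position-corrected B-score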
M1 antag = M1 muscarinic receptor (rat) antagonism; CHO-M1 cells, Fluo-4 calcium, ACh EC80 antagonist mode; hits give low values; P08482; B-score at 10 µM; actives 3.4% (n = 64,000);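 active = calcium fluorescence response, raw or row-and-column corrected B-score, differing from the plate sample mean either way at a set confidence level, mostly lower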
M1 agonist conf = rat M1 muscarinic agonism, confirmation | fluorescence change (max-min) at 10 µM | AID 1488 | CHO-M1 cells, Fluo-4 calcium fluorescence, agonist mode; actives lie on both sides | actives 19% (n = 1,700) | shares compounds with M1 ag;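 active = fluorescence change differs from the solvent-only DMSO control mean at a set confidence level in both duplicate runs; inconclusive = differs from solvent-only control mean in just one of two runs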;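 also: an EC20 dose of acetylcholine follows compound addition during the same imaging run; raw fluorescence intensity difference in instrument units with no normalization to controls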
M4 agonist ctr = activates rat M4 receptor in counter-screen for M1 agonists; fluorescence change (max-min) at 10 µM; shares compounds with M1 ag; AID 1741; actives 9% (n = 1,700); CHO M4/Gqi5 cells, Fluo-4 calcium fluorescence, agonist mode; actives lie on both sides;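 active = fluorescence change differing from the plate's solvent-only control wells at 99.7% confidence in both duplicates, whether higher or lower; inconclusive = differs from solvent controls in only one of two duplicates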
Target sequence (P08485 whole entry, looked up): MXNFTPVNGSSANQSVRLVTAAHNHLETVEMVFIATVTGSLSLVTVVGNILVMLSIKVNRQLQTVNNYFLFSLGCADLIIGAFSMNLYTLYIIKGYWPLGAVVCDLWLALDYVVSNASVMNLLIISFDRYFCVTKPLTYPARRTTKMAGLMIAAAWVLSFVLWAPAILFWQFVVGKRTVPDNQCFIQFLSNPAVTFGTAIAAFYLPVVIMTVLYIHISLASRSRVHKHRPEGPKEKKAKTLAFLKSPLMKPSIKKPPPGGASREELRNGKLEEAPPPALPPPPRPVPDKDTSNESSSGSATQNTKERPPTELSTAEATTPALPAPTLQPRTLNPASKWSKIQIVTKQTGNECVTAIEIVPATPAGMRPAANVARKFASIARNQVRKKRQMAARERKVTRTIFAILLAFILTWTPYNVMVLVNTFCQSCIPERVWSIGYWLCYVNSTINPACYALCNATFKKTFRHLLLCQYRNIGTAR
Starred values were filed as active, the others as inactive. The list is not random: actives were taken first. Their share in the collection is about 7.1%.

O=C1OCc2ccc(NC(=O)C3CCCCC3)cc21 was read as Pyk2 oligo antag 0.42, M1 ag -3.3*, Cav3 T inh 1.9, M1 antag -1, M1 agonist conf -36* and M4 agonist ctr -69.
Cc1cccn2c(=O)c3cc(C(=O)NCc4ccco4)c(=N)n(CCc4ccccc4)c3nc12 was read as M1 ag 5.3*, M1 antag -6.2*, M1 agonist conf 31 and M4 agonist ctr -28.
COc1ccc(OC)c(C2C3CN(C(C)C)CC=C3C(C#N)=C(N)C2(C#N)C#N)c1 (centres undefined) was read as Pyk2 oligo antag -0.3, M1 ag 40*, Cav3 T inh 0.24, M1 antag -0.14, M1 agonist conf 217* and M4 agonist ctr 212*.
Cc1c(NC(=O)c2ccc(COc3ccc4ccccc4c3)o2)c(=O)n(-c2ccccc2)n1C was read as Pyk2 oligo antag 1.1, M1 ag -2.8*, Cav3 T inh -2.4, M1 antag 0.026, M1 agonist conf -14 and M4 agonist ctr -52.
CCOc1ccc(NC(=O)CN2CCN(CC(=O)Nc3cccc(F)c3)CC2)cc1 was read as Pyk2 oligo antag 0.05, M1 ag 0.065, Cav3 T inh 0.72 and M1 antag -0.26.
Cc1nc(SCC(=O)NCCc2ccccc2)nc(C)c1C was read as Pyk2 oligo antag -0.95 and Cav3 T inh 0.21.
Cc1cc2nc3n(c2cc1C)CC1CC(C(=O)NCc2ccco2)N(C)C31 (centres undefined) was read as Cav3 T inh -0.054.
O=C(c1cc2nc(-c3ccco3)cc(C(F)(F)F)n2n1)N1CCN(c2ccccn2)CC1 was read as Pyk2 oligo antag 0.64, M1 ag 2.5*, Cav3 T inh -0.15, M1 antag -0.93, M1 agonist conf inconclusive and M4 agonist ctr -49.
Screening CCOC(=O)C1CCCN(c2c(Nc3cccc(C)c3)c(=O)c2=O)C1 (centres undefined) returned M1 ag -0.27, Cav3 T inh 2.7 and M1 antag 0.15.
For COc1ccccc1NC(=O)C1=C(C)Nc2nc(-c3cccs3)nn2C1c1cccc(O)c1 (centres undefined) the results were Pyk2 oligo antag -2.3, M1 ag 8.5*, M1 antag -1.3, M1 agonist conf inconclusive and M4 agonist ctr inconclusive.
For CCN(CC)S(=O)(=O)c1ccc(Cl)c(C(=O)Nc2ccc(Cl)cc2[N+](=O)[O-])c1 the results were Pyk2 oligo antag 0.17.
`COc1ccc(OC)c(C(=O)CSc2nccc(-c3ccc(Br)cc3)n2)c1` gave Pyk2 oligo antag -1.1 and Cav3 T inh -2.
For COc1cccc(C(=O)OCn2nnc3ccccc3c2=O)c1 the results were Pyk2 oligo antag 0.52, M1 ag 2.2*, Cav3 T inh 0.5, M1 antag -0.13, M1 agonist conf -25 and M4 agonist ctr -21.
O=C(CSc1nnnn1C1CC2CCC1C2)Nc1ccnc2ccccc12 (centres undefined) was read as Pyk2 oligo antag -0.04, M1 ag 19*, M1 antag -2.1*, M1 agonist conf 12 and M4 agonist ctr -1.3.
Screening CSc1cccc(NS(=O)(=O)c2ccc3c(c2)oc(=O)n3C)c1 returned M1 ag -4*, Cav3 T inh -1.6, M1 antag -1.2, M1 agonist conf -15 and M4 agonist ctr -35.
Screening O=C(Nc1ccc(N2CCOCC2)cc1)Nc1ccc2nc(-c3ccco3)c(-c3ccco3)nc2c1 returned Pyk2 oligo antag -1.6, M1 ag 2.8*, Cav3 T inh -0.0047, M1 antag -1.3, M1 agonist conf -1.6 and M4 agonist ctr -19.
Screening CC(C)[C@H](NC(=O)[C@@H]1CSCN1C(=O)OC(C)(C)C)C(=O)NCC1CCC(C(=O)O)CC1 (some centres undefined) returned Pyk2 oligo antag 0.14, M1 ag 1.8*, Cav3 T inh -0.013, M1 antag 1, M1 agonist conf -4.4 and M4 agonist ctr inconclusive.
For Cn1c(-c2ccc(F)cc2)cnc1NCc1ccc(F)cc1 the results were Pyk2 oligo antag -0.19 and Cav3 T inh -0.35.
`COc1cccc(/C=N/n2c(SC)nnc2-c2ccccc2)c1O` gave Pyk2 oligo antag -1.8, M1 ag 7.2*, Cav3 T inh -1.3 and M1 antag -1.
O=C(O)C1(P(=O)(c2ccccc2)c2ccccc2)CCC1 was read as Pyk2 oligo antag -0.11 and Cav3 T inh 0.34.
`CCc1nc(Nc2ccc3c(c2)OCCO3)c2oc3ccccc3c2n1` gave Pyk2 oligo antag -3.4* and Cav3 T inh -0.8.
O=C(CN1CCCCC1)Nc1ccc(S(=O)(=O)N2CCCCCC2)cc1 was read as Pyk2 oligo antag 0.67, M1 ag 0.018, Cav3 T inh 0.62 and M1 antag -1.5.
Screening CCN=C(Nc1cccc(F)c1)SC1CC(=O)N(c2ccc(OC)cc2)C1=O (centres undefined) returned Pyk2 oligo antag -1.6, M1 ag 4.8*, Cav3 T inh -1, M1 antag -2.2, M1 agonist conf -14 and M4 agonist ctr -28.
For FC(F)(F)c1ccc(C2[C@H]3CN(CC4CCCCC4)[C@H](c4ccccc4)C34CC2(c2cccnc2)C4)cc1 (some centres undefined) the results were Cav3 T inh -0.24.
Screening O=C1CC(c2ccncc2)c2cc3c(cc2N1)OCO3 (centres undefined) returned Pyk2 oligo antag -0.58, M1 ag 2.4*, Cav3 T inh 0.39, M1 antag 0.073, M1 agonist conf -8.1 and M4 agonist ctr inconclusive.
For O=C(NCCC1=CCCCC1)C(c1ccccc1)c1ccccc1 the results were Pyk2 oligo antag -0.97 and Cav3 T inh -0.64.
Screening Cc1ccccc1[C@@H]1C(C#N)=C(N)S[C@H]1C(=O)c1ccccc1 returned Pyk2 oligo antag -1.9 and Cav3 T inh -2.1.
Screening CCn1c(SCC(=O)Nc2nc(-c3ccc(C)cc3)cs2)nnc1-c1ccccc1 returned Pyk2 oligo antag -2.4 and Cav3 T inh -1.8.
Screening CCOC(=O)N1CCN(C(=O)c2cc(-c3ccc(OCC)cc3)nc3ccccc23)CC1 returned Pyk2 oligo antag -1.1, M1 ag 8.7*, Cav3 T inh -2.1, M1 antag -0.39, M1 agonist conf inconclusive and M4 agonist ctr -37.
For CCCCOC(=O)C1Cc2ccccc2C(=O)O1 (centres undefined) the results were Pyk2 oligo antag 0.24, M1 ag 0.094, Cav3 T inh -0.035 and M1 antag 0.24.
For S=C(Nc1ccc(Cl)c(Cl)c1)NN1CCOCC1 the results were Pyk2 oligo antag 0.02.

Screens as filed in PubChem BioAssay.
